Methyltransferases: Primary Screen for Target Class Profiling of Small Molecule Inhibitors of Methyltransferases; purified enzyme, MTase-Glo SAH luminescence; hits give low values; calls only at 40 µM; 25,000 tested, 3.9% active; AID 1745853, 2022; call rule not given here
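Each enzyme was assayed with SAM and its substrate. SAH formation detected by MTase-Glo luminescence; single-point 40 uM screen[…].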
Large screens that a line does not name were inactive. This excerpt belongs to a sample that is enriched for hits.

O=C(CCn1ccc2cc(S(=O)(=O)N3CCCC3)ccc21)NC1CC1	none
COCc1c(O)c(C(=O)O)c(C)c2c1OC(=O)c1c(C)cc(O)c(CO)c1O2	Methyltransferases active
CC1(CO)CC[C@]2(C(=O)O[C@@H]3O[C@H](CO)[C@@H](O)[C@H](O)[C@H]3O)CC[C@]3(C)C(=CCC4[C@@]5(C)CC[C@H](O[C@@H]6O[C@H](C(=O)O)[C@@H](O)[C@H](O)[C@H]6O)C(C)(C)C5CC[C@]43C)C2C1 (some centres not stated)	none
COC(=O)[C@H](Cc1ccc([N+](=O)[O-])cc1)NC(=O)c1cccc2ccccc12	none
Cn1nc2n(C)c(=O)c3ccc(C(=O)NC4CCCCC4)cc3n2c1=O	none
CC(C)Cn1c(=O)c2ccc(C(=O)NC(C)C)cc2n2c(SCC(=O)Nc3ccccc3F)nnc12	none
CNC(=O)C(C)N(C)C(=O)c1coc(CN2CCN(c3ccccc3F)CC2)n1 (configuration not stated)	none
O=C(CSc1nnc2n(CCc3ccccc3)c(=O)c3ccccc3n12)Nc1cccc(Cl)c1	none
C=C1CCC2C(C)(C)CCC[C@]2(C)[C@H]1C/C=C(\CO)C(=O)C(=O)O (some centres not stated)	none
CCOC(=O)c1cc2n(n1)CC(C)(C(=O)NC1CCC(C)CC1)N(c1cccc(C)c1C)C2=O (configuration not stated)	none
CC(C(=O)NCc1ccc2c(c1)OCO2)n1ccc2cc(S(=O)(=O)N3CCCC3)ccc21 (configuration not stated)	none
COc1ccccc1-c1nnc2n(Cc3ccccc3)c(=O)c3ccccc3n12	none
CC(CN1C(=O)c2cc3ccccc3n2CC1(C)C(=O)NC1CCCCC1)c1ccccc1 (configuration not stated)	none
CC(=O)OC1CC(=O)C2(C)C3CC4=C(OC(C)CC4=O)OC3(C)CCC2C1(C)C (configuration not stated)	Methyltransferases active
CCN1CCN(Cc2ccc(-c3cc4c(NC(C)c5ccccc5)ncnc4[nH]3)cc2)CC1 (configuration not stated)	Methyltransferases active
CCc1ccccc1NC(=O)c1ncn2c1C(=O)N(C1CC1)C(C)(C(=O)NCc1ccc(OC)cc1)C2 (configuration not stated)	none
COCCN(C)Cc1ccc(CC2CCN(S(=O)(=O)c3ccccc3)CC2)cc1	none
Fc1ccc2c(CCNCc3cccc(OCC(F)(F)C(F)F)c3)c[nH]c2c1	Methyltransferases active
CC(C)OCCCn1c(=O)c2ccccc2n2c(=O)n(CC(=O)NCc3ccccc3Cl)nc12	none
CC(NC(=O)Cn1c(=O)oc2cc(S(=O)(=O)NC3CCCC3)ccc21)c1ccccc1 (configuration not stated)	none
NC(=O)C1CCN(C(=O)CCc2nnc3n(Cc4ccc(F)cc4)c(=O)c4ccccc4n23)CC1	none
C[C@]12CC[C@@H]3c4ccc(OC(=O)c5ccccc5)cc4CC[C@H]3[C@@H]1CC[C@@H]2O	none
C=CCn1c(=O)c2ccc(C(=O)NCC(C)C)cc2n2c(=O)n(CC(=O)Nc3ccccc3C)nc12	none
CCCn1c(=O)c2ccc(C(=O)NC(C)C)cc2n2c(=O)n(CC(=O)NC(C)C)nc12	none
CN1C(=O)c2cc(C(=O)NCCc3c[nH]c4ccccc34)nn2CC1(C)C(=O)NC1CCCCC1 (configuration not stated)	none
CCOC(=O)C1CCC(CNC(=O)N2CCn3cccc3C2C)CC1 (configuration not stated)	none
Cc1ccc(CNS(=O)(=O)c2ccc3[nH]c4c(c3c2)CCCC4)o1	none
CCN1CCN(Cc2ccc(NC(=O)Nc3ccc(Oc4cc(NC)ncn4)cc3)cc2C(F)(F)F)CC1	Methyltransferases active
CCN1C(=O)c2cc(C(=O)Nc3ccc(Cl)cc3C)nn2CC1(C)C(=O)NC1CCCC1 (configuration not stated)	none
O=S1(=O)CC(COCc2ccccc2)CN1c1ccccc1 (configuration not stated)	none
CC1(C)CCC[C@]2(C)C1CC=C(CO)[C@H]2CC/C(=C/CO)CO (some centres not stated)	none
Cc1cccc(-c2n[nH]n3c2nc(=O)c2ccc(C(=O)NCc4ccc5c(c4)OCO5)cc23)c1	none
CC1(C)CC[C@]2(C(=O)O[C@@H]3O[C@H](CO[C@@H]4O[C@H](CO)[C@@H](O)[C@H](O)[C@H]4O[C@@H]4O[C@H](CO)[C@@H](O)[C@H](O)[C@H]4O)[C@@H](O)[C@H](O[C@@H]4O[C@H](CO)[C@@H](O)[C@H](O)[C@H]4O)[C@H]3O)CC[C@]3(C)C(=CCC4[C@@]5(C)CC[C@@H](O)[C@@](C)(C(=O)O[C@@H]6O[C@H](CO)[C@@H](O)[C@H](O)[C@H]6O)C5CC[C@]43C)[C@@H]2C1 (some centres not stated)	none
COCCN1C(=O)c2cc3occc3n2CC1(C)C(=O)NC1CCCCCCC1 (configuration not stated)	none
COCCN1C(=O)c2ccccc2C(C(=O)Nc2ccc3[nH]ccc3c2)C12CCCC2 (configuration not stated)	none
CC1(C(=O)NC2CCCC2)Cn2c(nc3ccccc32)C(=O)N1CCCc1ccccc1 (configuration not stated)	none
COc1ccc(Cn2c(=O)c3ccccc3n3c(-c4ccc(Cl)cc4)nnc23)cc1	none
COc1ccc(C(=O)Nc2ccc3c(c2)CN(CCc2ccccc2)C(=O)C(C)O3)cc1OC (configuration not stated)	none
Cc1ccccc1N1C(=O)c2ccc(-c3ccco3)n2CC1(C)C(=O)NC1CCCC1 (configuration not stated)	none
COc1ccc2c(c1)c(NC(C)=O)c1n2CC(C)(C(=O)NC2CCCCC2)N(Cc2ccco2)C1=O (configuration not stated)	none
Cc1ccc(C(N)=O)cc1Nc1nccc(-c2cn(C(C)C)c3cnccc23)n1	Methyltransferases active
CCN1CCN(c2ccc(Nc3ccc(-c4ccc(C(N)=O)cc4)n4ncnc34)cc2)CC1	Methyltransferases active
C[C@@H]1CC[C@]2(C(=O)O[C@@H]3O[C@H](CO)[C@@H](O)[C@H](O)[C@H]3O)CC[C@]3(C)C(=CCC4[C@@]5(C)C[C@@H](O)[C@H](O)C(C)(C)C5CC[C@]43C)C2[C@]1(C)O (some centres not stated)	none
O=c1c2ccccc2n2c(-c3cccc(Cl)c3)nnc2n1Cc1ccc(F)cc1	none
COc1ccccc1CNC(=O)C1(C)Cn2nc(-c3ccccc3)cc2C(=O)N1Cc1ccc(OC)c(OC)c1 (configuration not stated)	none
O=C(Nc1ccc(C(F)(F)F)cn1)N1CCN(c2ncccc2C(F)(F)F)CC1	Methyltransferases active
O=C(NC1CCCC1)c1ccc2c(=O)n(Cc3ccccc3)c3nn(Cc4ccc(F)cc4)c(=O)n3c2c1	none
COc1ccccc1CNC(=O)c1cc2n(n1)CC(C)(C(=O)NC1CCCCC1)N(C)C2=O (configuration not stated)	none
COc1cc2c(=O)[nH]c3c(C(=O)NCc4ccc5c(c4)OCO5)sc(=S)n3c2cc1OC	none
CCC(C)NC(=O)c1ccc2c(=O)n(C)c3nn(CC(=O)NC4CCCC4)c(=O)n3c2c1 (configuration not stated)	none
COc1cc(C(=O)O)ccc1OC1OC(CO)C(O)C(O)C1O (configuration not stated)	none
C=Cc1cc2oc(-c3ccc(O)c(F)c3)nc2cc1O	Methyltransferases active
Cc1ccc(NC(=O)CSc2nnc3n(C)c(=O)c4ccc(C(=O)NC5CCCCC5)cc4n23)c(C)c1	none
COc1cc(C2Oc3c(OC)cc(/C=C/C(=O)OC[C@H]4O[C@@H](OC(C)(C)C(=O)O)[C@H](O)[C@@H](O)[C@@H]4O)cc3C2CO)ccc1O (some centres not stated)	Methyltransferases active
CC1(C)CCCC2(C)C(C(=O)O)=CCC12 (configuration not stated)	none
CCCN1C(=O)c2cc3oc(C)cc3n2CC1(C)C(=O)NC1CCCCCC1 (configuration not stated)	none
COc1cc2nc(N3CCC(N4CCCCC4)CC3)nc(NC3CCCCCC3)c2cc1OC	Methyltransferases active
C=Cc1ccc(Cn2nc3n(CC(C)C)c(=O)c4ccc(C(=O)NC5CCCCC5)cc4n3c2=O)cc1	none
COc1ccc(N2CCN(C(=O)c3ccc(Nc4nc5ccccc5n5nnnc45)cc3)CC2)cc1	none
COc1cc(/C=C/CO)ccc1O[C@@H]1O[C@H](CO)[C@@H](O)[C@H](O)[C@H]1O	none
O=C1CN(Cc2c(F)cccc2Cl)S(=O)(=O)c2ccccc2N1Cc1ccccc1F	none
CCCn1c(=O)c2ccc(C(=O)NC3CCCC3)cc2n2c(SCC(=O)NC3CCCC3)nnc12	none
